FECH inh – inhibitors of human ferrochelatase, primary screen, biochemical, purified FECH, Ni-mesoporphyrin absorbance. Ni-mesoporphyrin absorbance 550 nm. calls only at 10 µM (by protocol). actives 3.3% (n = 20,000);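 active = enzyme reaction rate more than 3 SD below the solvent-only control wells on the same plate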;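 note: lower slope than DMSO wells means FECH inhibition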
Target sequence (P22830 whole entry, looked up): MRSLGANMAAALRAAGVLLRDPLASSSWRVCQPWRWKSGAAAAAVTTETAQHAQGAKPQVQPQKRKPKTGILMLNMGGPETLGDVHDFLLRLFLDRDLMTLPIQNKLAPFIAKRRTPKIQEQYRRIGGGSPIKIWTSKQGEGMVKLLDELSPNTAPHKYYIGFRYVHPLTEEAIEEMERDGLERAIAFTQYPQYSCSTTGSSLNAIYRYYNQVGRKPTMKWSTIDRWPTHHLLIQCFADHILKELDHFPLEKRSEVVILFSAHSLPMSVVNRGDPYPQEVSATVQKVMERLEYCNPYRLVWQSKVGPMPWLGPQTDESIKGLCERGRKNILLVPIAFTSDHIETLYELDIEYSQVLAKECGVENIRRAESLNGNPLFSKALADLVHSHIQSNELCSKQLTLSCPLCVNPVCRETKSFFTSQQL
* marks the source's active call; other numbers are inactive results; i = inactive; + = active, no number. The entries come from a sample that favours hits as a whole.

SMILES | FECH inh
CCOc1ccc(NC(=O)CN2CCCN(Cc3cc(C)ccc3C)S2(=O)=O)cc1 | +
CCc1ccc(-n2c(CN3CCN(S(=O)(=O)c4ccc(F)cc4)CC3)nc3cccnc32)cc1 | i
COC(=O)CNS(=O)(=O)c1cc(N2C(=O)CCS2(=O)=O)ccc1C | i
COc1cccc(Nc2nc(N(C)C)nc3c2cnn3-c2ccccc2)c1 | i
Cc1nc(C(C)NC(=O)c2cc(CN(C)Cc3ccccc3)on2)n[nH]1 (configuration not stated) | i
O=C1CC(=O)Nc2cc(S(=O)(=O)N3CCN(c4ccc(F)cc4)CC3)ccc2N1 | +
O=C1CCC(NCC2(c3cccc(F)c3)CCOCC2)CCN1CC1CC1 (configuration not stated) | i
Cc1ccc(C(=O)Nc2nc3n(n2)C(c2c(F)cccc2Cl)C=C(c2ccc(Cl)cc2)N3)cc1 (configuration not stated) | i
CCN1C(SCC(=O)Nc2cc(C)cc(C)c2)=NS(=O)(=O)c2ccccc21 | +
CN1C(=O)C(CC(=O)NCC2=CCCCC2)N(C)C1=O (configuration not stated) | i
O=C(c1cccc(-n2cccn2)c1)N(C/C=C/c1ccccc1)CCO | i
COc1ccc(NC(=O)NCCc2nc3cccnc3n2Cc2ccc(C)cc2)cc1 | i
COc1ccc(S(=O)(=O)Nc2cnc(N3CCOCC3)c(C(=O)O)c2)cc1Cl | i
CCn1c(C2CCN(S(=O)(=O)c3ccc(C)c(C)c3)CC2)n[nH]c1=O | i
CCCN1CCN(CCNC(=O)C2CCN(c3ccc(-c4cccc(C)c4)nn3)CC2)CC1 | i
COCCCNc1nc(Nc2cccc(C)c2)c2cnn(-c3ccccc3)c2n1 | i
Cc1ccccc1-n1cc(CN2CCN(c3ncc(C)c(N)n3)CC2)cn1 | i
Cc1ccc(N2C(=O)CCS2(=O)=O)cc1S(=O)(=O)N1CCN(c2ccccc2F)CC1 | +
CCN1C(SCC(=O)Nc2c(C)cccc2C)=NS(=O)(=O)c2ccccc21 | +
CCc1c(C)nc2ncnn2c1Sc1ccc(NC(=O)c2ccccc2Cl)cc1 | i
COc1ccc(C(=O)Nc2cccc(OCc3cc(=O)n4ccc(C)cc4n3)c2)cc1 | i
COc1ccc(Cl)cc1Nc1c(-c2ccc3c(c2)CCCC3)c(=O)c1=O | i
COc1ccc(-n2ccnc2C2CC(=O)Nc3c2cnn3CCC(C)C)cc1 (configuration not stated) | i
CCN(CC)S(=O)(=O)c1cc(N2C(=O)CCS2(=O)=O)ccc1C | i
CN(C)c1nc2c(c(NCCc3ccc(F)cc3)n1)CCNC2 | i
SMILES | FECH inh
Cc1ccc(-c2nc3cccnc3n2CCNS(=O)(=O)c2ccc(Cl)cc2)cc1 | i
Cc1nc2ncnn2c(Sc2ccccc2NC(=O)c2ccc(Br)o2)c1C | i
Cc1cccc(Cn2c(Cc3c[nH]c4ccccc34)n[nH]c2=O)c1 | i
CCCN(c1nc2nc(C)c(Cl)c(C)n2n1)S(=O)(=O)c1ccccc1 | i
COc1ccc(Nc2nc(NCC(C)O)nc3c2cnn3-c2ccccc2)cc1 (configuration not stated) | +
Cc1ccc(N(Cc2nc3nc(C)c(Cl)c(C)n3n2)S(=O)(=O)c2ccccc2)cc1 | i
CCc1c(C)nc2ncnn2c1Sc1ccc(NC(=O)C2CC2)cc1 | i
CCC(CC)N(C)C(=O)c1cn(CC)c2c(F)c(F)c(F)cc2c1=O | i
COc1ccc(CNc2nc3nc(CNc4ccc(F)cc4)cc(=O)n3[nH]2)cc1 | +
O=C(NCCCN1CCCC1=O)c1nc(N2CCCC2)c2oc3ccccc3c2n1 | i
Cc1ccccc1S(=O)(=O)NCc1nc2cccnc2n1CC(C)C | i
CCS(=O)(=O)N1CCN(c2cc(-c3cccc(C)c3)ncn2)CC1 | +
Cc1ccc(F)cc1Cn1ccnc1-c1ncc[nH]1 | i
CCc1ccc(NC(=O)Cc2csc(NC(=O)Nc3ccccc3OC)n2)cc1 | i
COc1ccc(S(=O)(=O)NCCn2c(-c3ccc(C)cc3)nc3cccnc32)cc1 | i
CCc1nc(C)c(C(=O)N(C)Cc2cc(-c3ccccc3)on2)o1 | i
CN(Cc1ncc[nH]1)C(=O)COc1ccc(F)cc1 | i
CCc1ccccc1NCc1cc(=O)n2[nH]c(NCc3ccccc3Cl)nc2n1 | +
Cc1ccc(OCC(=O)Nc2cc(N3CCCS3(=O)=O)ccc2C)cc1 | i
Cc1ccc(-c2cc(N3CCN(S(C)(=O)=O)CC3)ncn2)cc1 | i
COc1ccc(CNc2nc3nc(CNc4ccccc4F)cc(=O)n3[nH]2)cc1 | i
Cc1ccc(CN2CCCN(CC(=O)NCc3ccccc3)S2(=O)=O)cc1 | +
Cc1ccc(-c2nc3cccnc3n2CCNS(=O)(=O)Cc2ccccc2)cc1 | +
CC(C)n1cnc2nc(CSc3ccccc3NC(=O)c3ccc(Br)cc3)cc(=O)n21 | i
CC(=O)Nc1ccc(S(=O)(=O)N2CCN(c3nc(C)cc(N4CCCC4)n3)CC2)cc1 | i
Cn1c(=O)n(Cc2cccc(F)c2)c(=O)c2cnc(-c3cccs3)nc21 | i
CCCCOc1ccc(C(=O)Nc2cc(N3CCCS3(=O)=O)ccc2C)cc1 | i
Cc1nccn1-c1ccccc1CNC(C)Cn1cncn1 (configuration not stated) | i

Compound activity (PubChem BioAssay)
